Source: the antibiotic and cytotoxicity screens of Wong et al. (2023)
In all, about 39,000 compounds went through this assay and about 3,300 (8.5%) were called active. Only a selection was taken, and actives are over-represented in it overall.

tested on: HepG2; experiment: cytotoxicity call (relative viability < 0.9); details: 10 µM

**Q.** With `C[C@@H]1CN([C@H](C)CO)C(=O)c2cc(C#Cc3ccccc3F)cnc2O[C@@H]1CN(C)S(=O)(=O)c1ccccc1` as the molecule, how does the cytotoxicity call read?
**A.** inactive

**Q.** Which cytotoxicity call does the source give for `O=c1[nH]nc(Br)c(=O)[nH]1` here?
**A.** inactive

**Q.** With `COc1ccc(NC(=O)N(C)C[C@@H]2Oc3ncc(C#C[C@H](C)O)cc3C(=O)N([C@@H](C)CO)C[C@H]2C)cc1` as the molecule, how does the cytotoxicity call read?
**A.** inactive

**Q.** With `C[C@H](CO)N1C[C@H](C)[C@@H](CN(C)CC2CC2)OCCCC[C@H](C)Oc2ccc(NC(=O)Nc3ccc4c(c3)OCO4)cc2C1=O` as the molecule, how does the cytotoxicity call read?
**A.** inactive

**Q.** With `COc1ccc([Si](C)(C)[C@@H]2[C@@H](CCn3cc(CCO)nn3)O[C@]3(C(=O)N(Cc4cccc(N5C(=O)c6cccc7cccc5c67)c4)c4ccccc43)[C@H]2C)cc1` as the molecule, how does the cytotoxicity call read?
**A.** active

**Q.** How did the cytotoxicity call turn out when `C[C@H]1CN([C@@H](C)CO)C(=O)Cc2cc(NS(=O)(=O)c3ccccc3)ccc2O[C@H]1CN(C)Cc1ccc(Oc2ccccc2)cc1` was run?
**A.** inactive

**Q.** With `COc1ccc(S(=O)(=O)Nc2ccc3c(c2)CC(=O)N([C@@H](C)CO)C[C@@H](C)[C@@H](CN(C)Cc2ccc(Oc4ccccc4)cc2)O3)cc1` as the molecule, how does the cytotoxicity call read?
**A.** inactive

**Q.** Which cytotoxicity call does the source give for `C[C@@H]1CN([C@H](C)CO)C(=O)c2cc(NC(=O)Cc3cn(C)c4ccccc34)ccc2O[C@@H]1CN(C)Cc1ccc(C(F)(F)F)cc1` here?
**A.** active

**Q.** How did the cytotoxicity call turn out when `CCCCCCCCCCCCCCCCCC(=O)NCCCCOn1c(CCCC)nc2c(N)nc3ccccc3c21` was run?
**A.** inactive

**Q.** How did the cytotoxicity call turn out when `C[C@@H]1CCCCO[C@@H](CN(C)Cc2ccncc2)[C@@H](C)CN([C@H](C)CO)C(=O)c2cc(NC(=O)C3CCCCC3)ccc2O1` was run?
**A.** inactive

**Q.** How did the cytotoxicity call turn out when `CC(C)NC(=O)N(C)C[C@H]1Oc2ccc(NC(=O)Cn3cnnn3)cc2C(=O)N([C@@H](C)CO)C[C@H]1C` was run?
**A.** inactive

**Q.** `C[C@H]1CN([C@@H](C)CO)C(=O)c2cc(NC(=O)Nc3cccc4ccccc34)ccc2O[C@@H]1CN(C)Cc1ccccc1` was tested. Which cytotoxicity call did it give?
**A.** inactive

**Q.** Which cytotoxicity call does the source give for `COc1cccc(NC(=O)N(C)C[C@H]2Oc3ncc(C#Cc4ccncc4)cc3C(=O)N([C@@H](C)CO)C[C@@H]2C)c1` here?
**A.** active

**Q.** Which cytotoxicity call does the source give for `C[C@@H]1CN([C@@H](C)CO)C(=O)c2cccc(NC(=O)CCCCCC(=O)Nc3ccccc3N)c2O[C@H]1CN(C)C(=O)Nc1cccc2ccccc12` here?
**A.** inactive

**Q.** `C[C@@H]1CN([C@H](C)CO)C(=O)c2cc(NS(=O)(=O)c3ccccc3)ccc2O[C@@H](C)CCCCO[C@H]1CN(C)Cc1ccc(C(F)(F)F)cc1` was tested. Which cytotoxicity call did it give?
**A.** active

**Q.** `NC(=O)NCCC[C@H](N)C(=O)O` was tested. Which cytotoxicity call did it give?
**A.** inactive

**Q.** `CCN1CCC(N(C)S(=O)(=O)c2cn(C)c(=O)n(C)c2=O)CC1` was tested. Which cytotoxicity call did it give?
**A.** inactive

**Q.** For `C[C@@H]1CN([C@H](C)CO)C(=O)CCCn2cc(nn2)CO[C@H]1CN(C)C(=O)Nc1cccc(C(F)(F)F)c1`, which cytotoxicity call is on record?
**A.** inactive
